In PubChem BioAssay (Tox21):
Records with an inconclusive call do not appear. A call without a number means that no potency is given here. A number with no mark means an inactive call. The source made the active and inactive calls. Calls come from the whole dose curve; as a rule, active = well fitted curve in the direction sought with a large enough effect in the repeat runs; inconclusive = weak or mixed curves; inactive = no such curve, though single readings can be large; an effect the other way counts as inactive or inconclusive.

Molecular target: Luciferin 4-monooxygenase (Photinus pyralis) (UniProt P08659)
Assay: qHTS assay to identify small molecule inhibitors of firefly luciferase (AID 1224835); note: nearly all actives have a fitted effect of over 25% in size; note: potency is the fitted concentration of half-maximal effect
Conditions: purified P. pyralis luciferase, luminescence inhibition; series mostly up to 115 µM
How it was run: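 Inhibition of purified Photinus luciferase is measured by luminescence. Substrate levels (D-luciferin, ATP) sit at their KM values. Each compound is tested in a concentration series.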

Sequence of Luciferin 4-monooxygenase (Photinus pyralis) (P08659 whole entry, looked up): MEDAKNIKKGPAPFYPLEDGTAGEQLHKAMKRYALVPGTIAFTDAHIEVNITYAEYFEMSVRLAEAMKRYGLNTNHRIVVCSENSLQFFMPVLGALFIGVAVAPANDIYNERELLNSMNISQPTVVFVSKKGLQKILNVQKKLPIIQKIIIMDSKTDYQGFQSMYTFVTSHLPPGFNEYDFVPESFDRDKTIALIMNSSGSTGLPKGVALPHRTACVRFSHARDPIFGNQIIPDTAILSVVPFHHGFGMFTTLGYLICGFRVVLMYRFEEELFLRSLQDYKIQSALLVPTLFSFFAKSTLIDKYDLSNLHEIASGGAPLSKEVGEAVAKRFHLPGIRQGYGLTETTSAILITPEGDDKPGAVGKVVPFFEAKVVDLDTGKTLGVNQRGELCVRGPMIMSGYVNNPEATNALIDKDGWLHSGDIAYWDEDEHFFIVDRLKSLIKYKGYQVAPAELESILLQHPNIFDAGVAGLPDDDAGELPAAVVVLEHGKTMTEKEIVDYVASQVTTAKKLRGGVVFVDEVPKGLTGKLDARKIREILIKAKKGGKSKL

| Compound | Potency | activity change, negative = inhibition |
| --- | --- | --- |
| ONc1ccccc1 | 22.2 µM (active) |  |
| CC(C)OC(=O)CCC(=O)OC(C)C | inactive |  |
| CC(C)(CO)C(O)C(=O)NCCCO (centres undefined) | inactive |  |
| Cn1c(=O)c2[nH]c(Br)nc2n(C)c1=O | inactive |  |
| COC(=O)CCCCC(=O)O | inactive |  |
| N[C@@H](Cc1ccc(O)cc1)C(=O)O |  | 1.38% [at 10.5 µM] |
| COc1ccc(CCO)cc1 | inactive |  |
| C[C@@H](O)C(=O)O | inactive |  |
| CCCc1ccc(O)cc1 | inactive |  |
| CC1(C)Oc2ccc(C#N)cc2[C@@H](N2CCCC2=O)[C@@H]1O | inactive |  |
| CCC/C=C(\C=O)CC | inactive |  |
| CC(C)=CCC/C(C)=C/COC=O | inactive |  |
| O=C(CCCCC(=O)Nc1c(I)cc(I)c(C(=O)O)c1I)Nc1c(I)cc(I)c(C(=O)O)c1I | inactive |  |
| COP(=O)(O)OP(=O)(O)OC | inactive |  |
| O=C(O)CCCCCC(=O)O | inactive |  |
| COS(=O)(=O)O | inactive |  |
| C[C@]12CCC(=O)C=C1CC[C@H]1[C@@H]3CC[C@](O)(C(=O)CO)[C@@]3(C)C[C@H](O)[C@@]12F | inactive |  |
| CCCCCCCCCOC(=O)CCCCC(=O)OCCCCCCC | inactive |  |
| O=C1NC(c2ccccc2)(c2ccccc2)C(=O)N1COP(=O)(O)O | inactive |  |

| Compound | Potency | activity change, negative = inhibition |
| --- | --- | --- |
| [O-][n+]1cccc(/C(Cl)=N/OC[C@@H](O)CN2CCCCC2)c1 | inactive |  |
| CC(C)NC(=O)c1ccc(C=O)cc1 | 17.4 µM (active) |  |
| O=C1c2ccccc2C(=O)c2cc(Cl)ccc21 |  | 0.579% [at 10.5 µM] |
| CCc1occc(=O)c1O | inactive |  |
| CC(C)[C@H]1CC[C@H](C)C[C@@H]1O | inactive |  |
| Cc1ncc([N+](=O)[O-])n1CC(C)O (centres undefined) | inactive |  |
| CC(=O)CCc1ccc(OC(C)=O)cc1 | inactive |  |
| CC(C)OC(=O)OCOP(=O)(CO[C@H](C)Cn1cnc2c(N)ncnc21)OCOC(=O)OC(C)C | inactive |  |
| CC12CCC(C1)C(C)(C)C2O (centres undefined) | inactive |  |
| CCN(CC)CCN | inactive |  |
| CO[Si](CCCn1c(=O)n(CCC[Si](OC)(OC)OC)c(=O)n(CCC[Si](OC)(OC)OC)c1=O)(OC)OC | inactive |  |
| CC(=O)CC(=O)OC(C)(C)C | inactive |  |
| OCC1CCC(CO)CC1 (centres undefined) | inactive |  |
| OCC1(CO)COCOC1 | inactive |  |
| CCC(C(=O)OCCN1CCOC(c2ccccc2)C1C)c1ccccc1 (centres undefined) | inactive |  |
| COc1cc(OC)nc(O[C@H](C(=O)O)C(OC)(c2ccccc2)c2ccccc2)n1 | inactive |  |
| CCOC(CN1CCN(CC(C)C(=O)c2ccccc2)CC1)c1ccccc1 (centres undefined) |  | -1.09% [at 23.6 µM] |
| C=CCSSCCC | inactive |  |

Test system: not listed separately
Assay: qHTS assay to identify small molecule agonists of the constitutive androstane receptor (CAR) signaling pathway - cell viability counter screen (AID 1224836); note: nearly all actives have a fitted effect of over 45% in size
Conditions: HepG2-CYP2B6-hCAR viability, CellTiter-Fluor, 23 h, PK11195 added to every well; series mostly up to 92.4 µM
How it was run: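 HepG2 cells stably carrying hCAR and a CYP2B6-2.2kb reporter; 15-concentration compounds plus PK11195 (final 0.75 uM), 23 hr at 37 C/5% CO2. Viability read by CellTiter-Fluor fluorescence.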

| Compound | outcome | viability change, negative = cytotoxic |
| --- | --- | --- |
| ONc1ccccc1 | inactive |  |
| CC(C)OC(=O)CCC(=O)OC(C)C | inactive |  |
| CC(C)(CO)C(O)C(=O)NCCCO (centres undefined) | inactive |  |
| Cn1c(=O)c2[nH]c(Br)nc2n(C)c1=O | inactive |  |
| COC(=O)CCCCC(=O)O | inactive |  |
| N[C@@H](Cc1ccc(O)cc1)C(=O)O |  | -0.95% [at 8.39 µM] |
| COc1ccc(CCO)cc1 | inactive |  |
| C[C@@H](O)C(=O)O | inactive |  |
| CCCc1ccc(O)cc1 | inactive |  |
| CC1(C)Oc2ccc(C#N)cc2[C@@H](N2CCCC2=O)[C@@H]1O | inactive |  |
| CCC/C=C(\C=O)CC | inactive |  |
| CC(C)=CCC/C(C)=C/COC=O | inactive |  |
| O=C(CCCCC(=O)Nc1c(I)cc(I)c(C(=O)O)c1I)Nc1c(I)cc(I)c(C(=O)O)c1I | inactive |  |
| COP(=O)(O)OP(=O)(O)OC | inactive |  |
| O=C(O)CCCCCC(=O)O | inactive |  |
| COS(=O)(=O)O | inactive |  |
| C[C@]12CCC(=O)C=C1CC[C@H]1[C@@H]3CC[C@](O)(C(=O)CO)[C@@]3(C)C[C@H](O)[C@@]12F | inactive |  |
| CCCCCCCCCOC(=O)CCCCC(=O)OCCCCCCC | inactive |  |
| O=C1NC(c2ccccc2)(c2ccccc2)C(=O)N1COP(=O)(O)O | inactive |  |

| Compound | outcome | viability change, negative = cytotoxic |
| --- | --- | --- |
| [O-][n+]1cccc(/C(Cl)=N/OC[C@@H](O)CN2CCCCC2)c1 | inactive |  |
| CC(C)NC(=O)c1ccc(C=O)cc1 | inactive |  |
| O=C1c2ccccc2C(=O)c2cc(Cl)ccc21 |  | -1.2% [at 8.39 µM] |
| CCc1occc(=O)c1O | inactive |  |
| CC(C)[C@H]1CC[C@H](C)C[C@@H]1O | inactive |  |
| Cc1ncc([N+](=O)[O-])n1CC(C)O (centres undefined) | inactive |  |
| CC(=O)CCc1ccc(OC(C)=O)cc1 | inactive |  |
| CC(C)OC(=O)OCOP(=O)(CO[C@H](C)Cn1cnc2c(N)ncnc21)OCOC(=O)OC(C)C | inactive |  |
| CC12CCC(C1)C(C)(C)C2O (centres undefined) | inactive |  |
| CCN(CC)CCN | inactive |  |
| CO[Si](CCCn1c(=O)n(CCC[Si](OC)(OC)OC)c(=O)n(CCC[Si](OC)(OC)OC)c1=O)(OC)OC | inactive |  |
| CC(=O)CC(=O)OC(C)(C)C | inactive |  |
| OCC1CCC(CO)CC1 (centres undefined) | inactive |  |
| OCC1(CO)COCOC1 | inactive |  |
| CCC(C(=O)OCCN1CCOC(c2ccccc2)C1C)c1ccccc1 (centres undefined) | inactive |  |
| COc1cc(OC)nc(O[C@H](C(=O)O)C(OC)(c2ccccc2)c2ccccc2)n1 | inactive |  |
| CCOC(CN1CCN(CC(C)C(=O)c2ccccc2)CC1)c1ccccc1 (centres undefined) |  | 0.779% [at 19 µM] |
| C=CCSSCCC | inactive |  |
